# According to PMC4336329 (PLoS ONE, 2015):
# The whole screen tested about 310,000 compounds, of which about 2,200 (0.71%) showed an effect of 50% or more. Effects have a minus sign here. What follows is part of a selection rich in strong results, with near analogues and random picks from the rest.
# Target: human ether-à-go-go-related gene (hERG) potassium channel (human, UniProt Q12809)
# Assay: primary screen, population patch clamp on CHO cells stably expressing hERG; higher = less effect of the substance
# Chain of human ether-à-go-go-related gene (hERG) potassium channel (Q12809 whole entry, looked up): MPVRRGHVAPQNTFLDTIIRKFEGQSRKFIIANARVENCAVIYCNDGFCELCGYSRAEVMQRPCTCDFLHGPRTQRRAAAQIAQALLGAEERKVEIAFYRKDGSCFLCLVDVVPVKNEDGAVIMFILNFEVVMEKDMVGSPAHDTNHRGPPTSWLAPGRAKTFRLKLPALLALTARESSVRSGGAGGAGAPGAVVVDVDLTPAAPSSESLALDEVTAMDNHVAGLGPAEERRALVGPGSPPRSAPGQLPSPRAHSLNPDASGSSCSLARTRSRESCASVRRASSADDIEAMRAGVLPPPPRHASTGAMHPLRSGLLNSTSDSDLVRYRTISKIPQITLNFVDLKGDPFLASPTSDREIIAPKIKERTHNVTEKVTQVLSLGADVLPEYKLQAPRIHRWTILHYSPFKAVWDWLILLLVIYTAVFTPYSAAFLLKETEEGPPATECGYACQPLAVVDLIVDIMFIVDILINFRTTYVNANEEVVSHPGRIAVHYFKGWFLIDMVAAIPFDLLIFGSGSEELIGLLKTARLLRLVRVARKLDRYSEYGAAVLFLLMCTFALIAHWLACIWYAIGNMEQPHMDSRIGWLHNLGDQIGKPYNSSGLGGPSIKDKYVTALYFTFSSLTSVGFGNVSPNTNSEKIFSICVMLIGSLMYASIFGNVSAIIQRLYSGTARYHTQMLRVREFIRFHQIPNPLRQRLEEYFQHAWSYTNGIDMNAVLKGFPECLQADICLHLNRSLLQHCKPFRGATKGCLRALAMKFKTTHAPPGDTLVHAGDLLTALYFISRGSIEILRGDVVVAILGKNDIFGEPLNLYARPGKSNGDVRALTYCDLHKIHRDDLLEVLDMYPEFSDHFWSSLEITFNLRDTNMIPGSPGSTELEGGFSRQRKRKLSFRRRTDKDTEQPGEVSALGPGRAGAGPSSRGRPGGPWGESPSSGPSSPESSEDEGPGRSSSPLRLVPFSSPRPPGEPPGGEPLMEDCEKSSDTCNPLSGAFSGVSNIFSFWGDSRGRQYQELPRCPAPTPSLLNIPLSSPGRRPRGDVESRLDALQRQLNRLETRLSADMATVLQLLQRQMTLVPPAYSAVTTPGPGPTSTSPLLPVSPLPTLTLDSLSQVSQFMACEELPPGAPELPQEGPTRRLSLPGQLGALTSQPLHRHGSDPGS
row,Structure (SMILES),"hERG current change (%, negative = inhibition) at 1uM [%]"
1,CCOC(=O)/C(N=Nc1sc(C(=O)OC)c(C)c1C(=O)OCC)=C(\O)CCl,14.4
2,Cc1cccc(N2CCN(C(=O)Cn3nc(Cc4ccncc4)c4ccccc4c3=O)CC2)c1C,3.71
3,Cc1ccc(Cl)cc1NS(=O)(=O)Cc1ccccc1,14.1
4,Cc1cccc(NC(=S)Nn2cnnc2)c1C,10.9
5,COc1ccc(N(CC(O)CN2CCOCC2)S(=O)(=O)c2ccc(C)cc2)cc1 (stereo not drawn),-6.48
6,CCOc1ccc(NC(=S)N(CCc2c(C)[nH]c3ccccc23)Cc2cccnc2)cc1,-4.48
7,Br.CCn1c(=N)n(CC(=O)c2ccc(OC)cc2)c2ccccc21,-0.629
8,COc1ccccc1NC(=O)C1CCCN(S(=O)(=O)c2ccc(-n3cnnn3)cc2)C1 (stereo not drawn),-23.5
9,CCN1CCc2nc3ccccc3c(C(=O)Nc3ccc(NC(C)=O)cc3)c2C1,12.4
10,COc1ccccc1CCc1nnc(CCC(=O)N(C)Cc2ccncc2C)o1,16.2
11,CCOC(=O)C1(CCOc2ccccc2)CCN(Cc2ccc(C(=O)OC)cc2)CC1,-15.5
12,Cc1ccc(-n2cccn2)c(CN2CCCC(C(=O)c3sccc3C)C2)c1 (stereo not drawn),-82.8
13,Cc1ccc(C(=O)N/C(=C/c2ccco2)C(=O)NCCCn2ccnc2)cc1,-62.5
14,CS(=O)(=O)N1CCN(c2ccnc3cc(Cl)ccc23)CC1,-81.3
15,COc1ccc(C(=O)C(Sc2nnc(C)c(=O)[nH]2)c2ccc(OC)cc2)cc1 (stereo not drawn),1.35
16,Cc1nc2ccccc2c(=O)n1Cc1ccc([N+](=O)[O-])cc1,-64.8
17,CC1(C)CC(NC(=O)Cc2ccc(Cl)cc2)CC(C)(C)N1,16.7
18,CCN1CCN(c2nc(-c3cccs3)nc3ccccc23)CC1,-66.2
19,Cc1oc(C(C)(C)C)cc1C(=O)Nc1ccc(N2CCOCC2)cc1,4.63
20,CCSc1nnc(-c2ccc(OC)cc2)o1,3.96
21,CCCCN1C2CCCC1CC(NC(=O)c1cccc(OC)c1)C2 (stereo not drawn),-2.96
22,Cc1cc2c(cc1S(=O)(=O)NC1CCCCC1C)OCC(=O)N2 (stereo not drawn),5.01
23,Cl.c1ccc(OCCN2C3=NCCN3c3ccccc32)cc1,-51.5

row,Structure (SMILES),"hERG current change (%, negative = inhibition) at 1uM [%]"
1,CC(C)CCN(C(=O)Nc1ccc(Cl)cc1)C1CCN(C(C)C)CC1,-57.6
2,Cc1coc2cc3oc(=O)c(CCC(=O)N4C[C@H]5C[C@@H](C4)c4cccc(=O)n4C5)c(C)c3cc12,-16.8
3,CC(=O)CCC(=O)NCCc1ccccc1F,5.68
4,CC(C)CC1NC(=O)N(CC(=O)NC2CCCc3ccccc32)C1=O (stereo not drawn),9.38
5,CC(C(=O)Nc1cccc([N+](=O)[O-])c1)N1CCN(C/C=C/c2ccccc2)CC1 (stereo not drawn),-74.2
6,COc1ccc(/C=C2/C(=O)NC(=O)N(c3ccc(C)c(C)c3)C2=O)cc1CN1C(=O)c2ccccc2C1=O,-3.04
7,Cc1ccc(N(CC(O)CN2CCCCC2)S(=O)(=O)c2ccccc2[N+](=O)[O-])cc1 (stereo not drawn),-48.8
8,COc1ccc(S(=O)(=O)N2CCCN(CC(=O)Nc3ccc4c(c3)OCO4)CC2)cc1,-15.1
9,Cl.O=C(COc1ccccc1F)NC1CCN(Cc2ccccc2)CC1,-3.6
10,CN(C/C=C/c1ccccc1)Cc1cccc2ccccc12.Cl,5.76
11,COc1ccc(C[C@H]2CN3C(=NC[C@@H]3Cc3ccccc3)N2CCNC(=O)c2ccc(C)c(Br)c2)cc1,-16.7
12,COc1ccc(/C=N/NC(=O)c2ccccc2[N+](=O)[O-])cc1CN1CCc2cc(OC)c(OC)cc2C1C (stereo not drawn),-10.4
13,Cc1ccccc1OCC(=O)Nc1ccccc1N1CCC(C)CC1,18.9
14,O=C(/C=C/c1ccc(F)cc1)NCCNC(=O)/C=C/c1ccc(F)cc1,16.8
15,CCOc1ccc(NC(=O)CN2CCN(CC(=O)Nc3cc(OC)cc(OC)c3)CC2)cc1,-71.3
16,C=CCN(CC=C)CCOc1ccc(C)cc1[N+](=O)[O-].O=C(O)C(=O)O,-62.5
17,Cc1ccc(-c2csc(NC(=S)NC(=O)/C=C/c3ccco3)n2)cc1,23.2
18,COc1cc(OC)cc(C(=O)N2CCC(C(=O)c3ccc(F)cc3)CC2)c1,-1.28
19,O=C(C1CCCN(CCCc2ccccc2)C1)N1CCCCC1 (stereo not drawn),-5.07
20,COCCC(=O)N1CCC(Oc2ccc(C(=O)N3C[C@@H]4CCC[C@H]3C4)cc2)CC1,5.49
21,O=C(O)Cn1c(=O)c2c(c3ccccc31)CCC2,11.5
22,O=C(C[n+]1cccc(NC(=O)c2ccccc2)c1)c1cccc([N+](=O)[O-])c1.[Br-],-39.6
23,O=C(CSc1nc2ccccc2c(=O)n1CC1CCCO1)NCc1ccc2c(c1)OCO2 (stereo not drawn),9.71

row,Structure (SMILES),"hERG current change (%, negative = inhibition) at 1uM [%]"
1,Cc1ccnc(NS(=O)(=O)c2ccc(NS(=O)(=O)c3ccc(Br)cc3)cc2)n1,16.1
2,CC(C(=O)N1CCN(c2ccc([N+](=O)[O-])cc2)CC1)N1C(=O)C2CC=CCC2C1=O (stereo not drawn),-50.2
3,COCCSc1nc2c(c(=O)[nH]c(=O)n2C)n1Cc1cccc(C)c1,-5.69
4,CSCCC(=O)N(C)CC1CCCN(CCc2cccc(C(F)(F)F)c2)C1 (stereo not drawn),-55.1
5,COC(=O)CN1C(=O)Nc2ccc(Cl)cc2C1c1ccccc1 (stereo not drawn),22.6
6,CC(=O)O.CN(C)Cc1cn(CCC(=O)O)c2ccccc12,10.9
7,O=C(Nc1ccccc1N1CCOCC1)c1ccc([N+](=O)[O-])o1,-1
8,Fc1ccc(C[n+]2c(-c3ccccc3)cc(-c3ccccc3)cc2-c2ccccc2)cc1.[O-][Cl+3]([O-])([O-])[O-],-27.1
9,OCCC1CN(Cc2cc(F)ccc2-n2cccn2)CCN1C1CCCC1 (stereo not drawn),3.09
10,CSc1n[nH]c(NC2=CC(=O)CCC2)n1,15
11,CSc1ccc(CN2CCN(Cc3ccc([N+](=O)[O-])cc3)CC2)cc1.O=C(O)C(=O)O,-70.5
12,N#Cc1nc(COc2ccc(Cl)cc2)oc1N1CCN(Cc2ccccc2)CC1,10.2
13,CCN1CCN(C(=O)/C(=C/c2cccs2)NC(=O)c2ccc(C)c(C)c2)CC1,-83.5
14,CN(Cc1cccc(-n2cccn2)c1)Cc1cn(C)nc1-c1ccccc1F,16.7
15,CN1CCC(=NNC(=O)c2ccc(N(Cc3ccccc3Cl)S(C)(=O)=O)cc2)CC1,6.54
16,CCNS(=O)(=O)c1ccc(CCC(=O)N2CCN(c3ccccc3)CC2)cc1,3.97
17,CCCNS(=O)(=O)c1cc(Br)cc2c1N(C(=O)CC)CC2,4.42
18,CCCCNC(=S)Nc1ccc2nc3n(c(=O)c2c1)CCCCC3,-24.7
19,COc1ccc(OCC(=O)Nc2ccc3c(c2)OCO3)cc1,11.7
20,CCOC(=O)CSc1nc2c(c(=O)[nH]c(=O)n2C)n1CCCc1ccccc1,1.75
21,Cc1ccc(Cn2c(SCCN3CCCCC3)nc3c2c(=O)[nH]c(=O)n3C)cc1,-77.5
22,C=CCn1c(COc2ccc(Cl)cc2)nnc1SCC(=O)c1c(N)n(C)c(=O)n(C)c1=O,10.5
23,CCOc1ccc(CN2CCN(Cc3cccc4nonc34)CC2CCO)cc1 (stereo not drawn),-84.6

row,Structure (SMILES),"hERG current change (%, negative = inhibition) at 1uM [%]"
1,CCO.CN1CC=C2C(C#N)=C(N)C(C#N)(C#N)[C@H](c3ccoc3)[C@H]2C1,6.1
2,COc1ccc(C[C@@H]2CN3C(=NC[C@@H]3Cc3ccc(O)cc3)N2C[C@H](C)NC(=O)CCC2CCCCC2)cc1,-64.6
3,CCCCCn1c(CN2CCN(Cc3ccccc3)CC2)nc2c1c(=O)[nH]c(=O)n2C,-72.5
4,Cc1cc(NCCCN2CCOCC2)n2c(nc3ccccc32)c1C#N,-0.298
5,Cc1ccc(-c2nnn(CC(=O)N(c3ccc4c(c3)OCCO4)C(C(=O)NCC3CCCO3)c3ccc(F)cc3)n2)o1 (stereo not drawn),10.9
6,COc1ccc(N2CCN(C(=O)c3ccc(Br)cc3)CC2)c([N+](=O)[O-])c1,-30.1
7,C[C@H](CCC(=O)O)[C@H]1CC[C@H]2[C@@H]3CC[C@@H]4C[C@H](O)CC[C@]4(C)[C@H]3CC[C@]12C,15.8
8,O=C(Nc1ccc2c(c1)OCO2)C1CC(=O)N(CCc2ccccc2)C1 (stereo not drawn),4.44
9,COc1ccc(CC(NC(C)=O)C(=O)NC2CCN(C(=O)Nc3ccc(Cl)cc3)CC2)cc1OC (stereo not drawn),10.2
10,C=CCn1c(=N)n(CC(O)COc2ccccc2OC)c2ccccc21.Cl (stereo not drawn),-43.5
11,CCOC(=O)C1(Cc2ccccc2)CCCN(CCCn2cccn2)C1 (stereo not drawn),3.88
12,CC(C1CC1)N(C(=O)NC1CCS(=O)(=O)C1)c1ccccc1 (stereo not drawn),6.55
13,NC(=O)c1cc(Cl)ccc1OCC(=O)N1CCCc2ccccc21,11.4
14,N#Cc1cn(CCCOc2ccccc2)c2ccccc12,11.3
15,COc1ccccc1CC(=O)Nc1ccc([N+](=O)[O-])cc1OC,8.75
16,O=C(Nc1ccccc1)OCCOc1ccc(Br)cc1,11.2
17,CC(NCC(=O)NCCc1ccc(S(N)(=O)=O)cc1)c1ccc(F)cc1 (stereo not drawn),15.1
18,CCOC(=O)C(CC)Sc1ccc2nnc(CCNS(=O)(=O)c3ccccc3)n2n1 (stereo not drawn),3.33
19,Cc1[nH]c2ccccc2c1-c1ccc(Cl)nn1,13.8
20,O=C(Nc1ccccc1)C1CCN(C(=O)c2ccc([N+](=O)[O-])cc2)CC1,-67
21,O=C(OCc1nnc(-c2ccccc2)o1)c1cn(-c2ccccc2)nc1-c1ccccc1,-1.95
